Reference: ChEMBL document CHEMBL4513216, “Probing the Open Global Health Chemical Diversity Library for Multistage-Active Starting Points for Next-Generation Antimalarials” (ACS Infect Dis, 2020)
In all, about 68,000 compounds went through this assay and about 2,700 (4%) showed an effect of 50% or more. Only a selection was taken, and strong results are over-represented in it overall.

Each molecule was assayed on Plasmodium berghei (assay: Screen against P. berghei liver stage (PbLuc), transformed with Luciferase, at 2uM). Conditions: tested at 2 uM.
Type: functional, HepG2
CSCC(C)(O)CNS(=O)(=O)c1cccc(C)c1 (stereo unspecified) gave an INHIBITION of 9.27%.
CCCc1nnc(NC2CCN(C3CCOCC3)CC2)o1 gave an INHIBITION of 45.66%.
Molecule Cc1ccc(Nc2cc(N3CCN(S(C)(=O)=O)CC3)nc(C)n2)cc1 has an INHIBITION of 51.2%.
In the case of CC(C)Cc1nc(CSCC(=O)N2CCC(C)CC2)no1, the INHIBITION is reported as -32.8%.
In the case of O=C1N(CC2CC2)CCCC1(O)CN1CCc2[nH]ncc2C1 (stereo unspecified), the INHIBITION is reported as 61.42%.
COCC(=O)N1CCC(c2nccn2CC2CC2)CC1 was tested, and the INHIBITION was -34.68%.
Cn1cc(N2CC3(CCN(Cc4cccnc4)CC3)OCC2=O)cn1 was tested, and the INHIBITION was 54.44%.
Molecule O=C(NC[C@H]1OC[C@@H](NC(=O)c2ccccc2)[C@@H]1O)c1ccncc1 has an INHIBITION of 25.94%.
In the case of Nc1nccnc1C1CN(C(=O)c2ccc3c(c2)OCO3)CCO1 (stereo unspecified), the INHIBITION is reported as 50.32%.
For CC(C)(C)CC(=O)N1CC[C@H]2CC(=O)N(CCc3c[nH]cn3)CC[C@H]2C1, the INHIBITION was 17.31%.
COc1c(CNC2CCN(C(C)(C)C)CC2)c(C(C)C)nn1C was tested, and the INHIBITION was 51.19%.
Molecule CC(C)C(O)CNC(=O)Nc1cccc(-c2nccs2)c1 (stereo unspecified) has an INHIBITION of -2.23%.
Cc1cccc(CN2C(=O)C[C@H]3[C@@H]2CCN3Cc2ccccn2)n1 gave an INHIBITION of -11.91%.
In the case of COCc1noc(CN2CC(Cc3ccccc3)CC2=O)n1 (stereo unspecified), the INHIBITION is reported as 14.12%.
CN(C)C(=O)[C@@H]1C[C@@H]2CCN(Cc3nccs3)C[C@@H]2O1 gave an INHIBITION of -31.39%.
With CCN1CCOCC2(CCCN(C(=O)c3cccc(O)c3)C2)C1 (stereo unspecified) the INHIBITION was 24.36%.
Cc1nc2c(c(NC3CC3)n1)CCN(C(=O)CCO)CC2 gave an INHIBITION of -10.44%.
In the case of Cc1nccn1-c1ccc(NC(=O)C2CCCN2Cc2c[nH]cn2)cc1 (stereo unspecified), the INHIBITION is reported as 31.51%.
Cn1cccc(NC(=O)N2CCC(COCc3ccccc3)C2)c1=O (stereo unspecified) gave an INHIBITION of -5.79%.
For Cc1ccc(CNC(C)c2ccc(N3CCN(C)CC3)c(F)c2)o1 (stereo unspecified), the INHIBITION was 14.89%.
Molecule CCn1cc(NC(=O)NCC(O)c2ccccc2)cn1 (stereo unspecified) has an INHIBITION of 20.28%.
COc1cccc(CN2CCCC(c3cc(C(N)=O)[nH]n3)C2)c1 (stereo unspecified) showed an INHIBITION of 54.99%.
With CC(CNC(=O)N1CCN(CC(F)F)CC1)Cc1cccs1 (stereo unspecified) the INHIBITION was -47.2%.
Cc1cc(C)n(-c2nc(C(=O)NCCN3CCC(C)CC3)cs2)n1 gave an INHIBITION of -39.93%.
With CN1CCN(Cc2cn3c(n2)CN(Cc2cccnc2)CC3)CC1 the INHIBITION was -59.73%.
CN1C(=O)C2(CCN(CC3CC3)CC2)c2ccccc21 gave an INHIBITION of 1.42%.
COC(C)(C)CNC(=O)C1CCC(=O)N(C2CCCC2)C1 (stereo unspecified) was tested, and the INHIBITION was 8.03%.
In the case of CN(C)C(=O)COC[C@H]1CC[C@@H]2[C@@H](CCN2Cc2ccccn2)O1, the INHIBITION is reported as 53.98%.
For COc1cccc2c1OCC(CNC(=O)CSc1ccccn1)C2 (stereo unspecified), the INHIBITION was 33.11%.
Cc1cnn(C2CN(CC(=O)N(C)Cc3cccs3)C2)c1 was tested, and the INHIBITION was 7.67%.
Work on C[C@H]1C[C@H]2CN(C(=O)CCc3ccccc3)CC[C@H]2O1 yielded an INHIBITION of 65.32%.
For Cc1cc(C)c(C)c(OCCCNC(=O)NC(C)c2nncn2C)c1 (stereo unspecified), the INHIBITION was 38.97%.
For CCCNC(=O)c1cc(C2CCCN(Cc3ccccn3)C2)no1 (stereo unspecified), the INHIBITION was 72.41%.
In the case of Cc1ccc(CN2CCCC3(CCCCN3S(C)(=O)=O)C2)s1 (stereo unspecified), the INHIBITION is reported as -40.37%.
COCCN(C)C(C(=O)O)c1ccc2ccccc2c1 (stereo unspecified) showed an INHIBITION of 10.75%.
Cc1ccc(Cl)cc1N1CCC(CNC(=O)CC(F)(F)F)C1 (stereo unspecified) was tested, and the INHIBITION was 42.92%.
For CN1CCCC2(CC1)CCN(C(=O)CCc1ccccc1O)CC2, the INHIBITION was 48.21%.
Work on CCn1cc(C(=O)N2CCCC(c3noc(C)n3)C2)cn1 (stereo unspecified) yielded an INHIBITION of 31.46%.
O=C(CCCn1cncn1)N1CCCC1c1noc(C2CC2)n1 (stereo unspecified) gave an INHIBITION of 8.65%.
For CCOc1ncnc2c1CCN(c1cc(C(F)(F)F)ncn1)CC2, the INHIBITION was -17.38%.
NC(=O)c1cccc2nc([C@H]3CCN(Cc4ccccc4F)C3)[nH]c12 was tested, and the INHIBITION was 18.87%.
CC(c1cn2ncsc2n1)n1cc2[nH]cccc-2c1=O (stereo unspecified) showed an INHIBITION of 30.09%.
COCCN1CCc2cc(C(=O)NC(C)C)c(NCC(C)C)nc2CC1 gave an INHIBITION of 42.15%.
Molecule COc1ccc2cc(CN(C)CCN3CCCCC3=O)c(=O)[nH]c2c1 has an INHIBITION of 38.12%.
Molecule Cn1c(C2CC2)nc2c1CCN(CCOc1cccc(F)c1)C2 has an INHIBITION of -9.49%.
For Cc1cc(NC(=O)C(C)Nc2cccc(COCc3ccco3)c2)no1 (stereo unspecified), the INHIBITION was 21.57%.
CCCN1CCCC2(CCN(S(=O)(=O)c3cccnc3)C2)C1=O (stereo unspecified) was tested, and the INHIBITION was 11.9%.
Molecule CC(C)(C)c1nc(CN2CCN(C(=O)c3cnccn3)CC2)cs1 has an INHIBITION of 8.5%.
CCn1c(N)nc2cc(C(=O)N3CCCOCC3)cnc21 showed an INHIBITION of 40.47%.
Cc1nc(CNC(=O)Nc2ccc(N(C)C)nc2)sc1C gave an INHIBITION of 74.34%.
With COc1cc(N2C[C@@H]3COC[C@@H](Cc4nnc(C)o4)[C@@H]3C2)ncn1 the INHIBITION was 21.27%.
For O=C(Nc1ccc(Cl)cn1)c1nn(C2CCS(=O)(=O)C2)c2c1CCCC2 (stereo unspecified), the INHIBITION was 66.3%.
In the case of COc1ccnc(CN2CCCC(CCc3ccc(F)cc3)C2)c1OC (stereo unspecified), the INHIBITION is reported as 58.03%.
In the case of Cc1ccc(NC2CCN(C(=O)c3cccnc3O)CC2)nn1, the INHIBITION is reported as -31.57%.
Cc1cccc(CN(Cc2ccc(C)o2)C2CC(C)(C)NC(C)(C)C2)n1 was tested, and the INHIBITION was 29.73%.
O=C(Cc1csc(-c2ccco2)n1)N1CCSCC1 showed an INHIBITION of 50.76%.
For CC(NC(=O)c1cc(-c2cccc(Cl)c2)no1)C(=O)N(C)C (stereo unspecified), the INHIBITION was 50.59%.
CCC[C@@H]1CN(Cc2c[nH]nc2-c2ccc(OC)cc2)C[C@H]1NC(C)=O showed an INHIBITION of 42.4%.
In the case of COc1cc(N2CC[C@@H](O)[C@@H]2Cc2ccccc2)ncn1, the INHIBITION is reported as -30.57%.
CS(=O)(=O)Cc1noc(CN2CCc3c(Cl)cccc3C2)n1 was tested, and the INHIBITION was -6.67%.
In the case of Cc1nc(C)n(CC2CCCN2Cc2ncc(C(C)(C)C)o2)n1 (stereo unspecified), the INHIBITION is reported as -39.72%.
Work on Cc1ccc2nc(CN(C)Cc3ccc(C)o3)cc(=O)n2c1 yielded an INHIBITION of 5.02%.
CC(C)OCCC(=O)Nc1c(-c2ccc(F)cc2)ncn1C gave an INHIBITION of 6.47%.
CCCc1nc(N2CCCN(c3ncccn3)CC2)c2cnn(C)c2n1 gave an INHIBITION of 17.73%.
COc1ccc(C(C)CCNC2CCN(c3ccccn3)CC2)cc1 (stereo unspecified) was tested, and the INHIBITION was 3.2%.
For c1cnc(N2CCC3(CC2)CN(CC2CC2)c2ccccc23)nc1, the INHIBITION was -59.24%.
With CC(C)c1nc2c(n1C)CCN(CC(=O)Nc1ccnn1C(C)C)C2 the INHIBITION was -42.83%.
For CC(C)N(C)CCCNC(=O)c1cnc(-c2ccccc2)nc1, the INHIBITION was 67.83%.
Molecule COCc1cc(CNC(=O)c2c(O)cccc2O)n[nH]1 has an INHIBITION of 30.93%.
With CC(C)NC(=O)C1CCc2nnc(CNC(=O)c3ccc(Cl)cc3Cl)n21 (stereo unspecified) the INHIBITION was 5.75%.
CCc1cnc(C)nc1N(C)CCCc1cnn(C)c1 was tested, and the INHIBITION was -32.88%.
With Cc1nc(-c2ccccc2)n(CC(=O)NC(C)C2CC2)n1 (stereo unspecified) the INHIBITION was 32.56%.
CN(C)C(=O)Cc1ccccc1NCc1nc(Cc2ccccc2)no1 gave an INHIBITION of -12.95%.
Work on Cc1nc(-c2ccccc2)sc1CNC1CCc2ncnn2C1 (stereo unspecified) yielded an INHIBITION of -21.39%.
COc1cccc(-c2n[nH]cc2-c2nc(CC3CCN(C)CC3)no2)c1 showed an INHIBITION of 38.67%.
CN(C)CCNC(=O)c1ccc(S(=O)(=O)N[C@@H]2CCNC2)cc1 showed an INHIBITION of 8.31%.
Work on CC(C)C(C)NC(=O)CCN1C(=O)CCc2cc(F)ccc21 (stereo unspecified) yielded an INHIBITION of 31.16%.
Work on CCc1cccc(OC2CN(C(=O)[C@@H](N)[C@@H](C)O)C2)c1 yielded an INHIBITION of 18.28%.
Cc1nc(C)n(CC2CCCN(Cc3cn4c(C)cccc4n3)C2)n1 (stereo unspecified) gave an INHIBITION of 60.64%.
In the case of CN(C)CCNC(=O)c1ccccc1NC(=O)c1cc(Cl)ccc1Cl, the INHIBITION is reported as 13.39%.
Molecule COCCN1CCCC2(CCN(c3ncnc(C)c3C)C2)C1=O (stereo unspecified) has an INHIBITION of 24.05%.
Molecule CCN1CCC(NC(=O)Cn2cc(C)c3ccccc32)CC1 has an INHIBITION of -3.38%.
O=C(C1CCOCC1)N1C[C@H](OCc2cccnc2)[C@H]2COC[C@H]21 gave an INHIBITION of 26.19%.
For O=C1NCCN1CCNc1cc(-c2ccccc2)nc2ccnn12, the INHIBITION was -8.8%.
Cc1ccc(N2CC[C@H]3O[C@@H](C(=O)NCc4ccco4)CC[C@H]32)nn1 was tested, and the INHIBITION was 4.64%.
With O=C(NCC1CC1)C1CCC2(CCN(C(=O)c3ccncc3)CC2)O1 (stereo unspecified) the INHIBITION was 52.36%.
Work on O=C(NCc1cccnc1)[C@@H]1CC[C@@H]2[C@@H](CCN2c2ncccn2)O1 yielded an INHIBITION of 25.5%.
Work on NC(=O)c1cn(CC2CC2)c(C2CC2)n1 yielded an INHIBITION of -4.87%.
Molecule COCCN(CCN(C)C)C(=O)NC1CCc2ccccc2C1 (stereo unspecified) has an INHIBITION of 62.39%.
With O=C1CC(c2ccncc2)c2c(sc3c2CCCC3)N1 (stereo unspecified) the INHIBITION was -5.89%.
CC(C)N1CCO[C@H]2CN(C(=O)c3ccncc3)C[C@H]21 showed an INHIBITION of 19.96%.
For CC(=O)Nc1cc(C2CC2)nn1-c1nc(C)c(C)c(=O)[nH]1, the INHIBITION was -8.91%.
In the case of Cc1ccsc1-c1nccn1CCN(C)S(C)(=O)=O, the INHIBITION is reported as 4.48%.
Cc1nc(-c2cc(Cl)c3c(c2)CC(CN)O3)c[nH]1 (stereo unspecified) gave an INHIBITION of 74.44%.
CCOc1ccccc1C(=O)N(C)C(C)c1ccc(S(C)(=O)=O)cc1 (stereo unspecified) gave an INHIBITION of 91.01%.
For CN(CC(=O)N1CC(C)(C)[C@@](C)(O)C1)Cc1ccncc1, the INHIBITION was 32.07%.
COc1ccc(CN2CCOC[C@H](Oc3cccnc3)C2)cc1 was tested, and the INHIBITION was 27.04%.
With COc1ccc(C2(C(=O)N3CC(c4cccnc4)C3)CC2(C)C)cc1 (stereo unspecified) the INHIBITION was 60.13%.
Cn1c(C2CC2)nc2c1CCN(Cc1nc3ccccc3s1)C2 was tested, and the INHIBITION was 14.59%.
With c1cc(CN2CCOCC3(C2)CN(Cc2nccs2)CCO3)ccn1 (stereo unspecified) the INHIBITION was 24.93%.
Cn1cc(CN(C(=O)c2ccc3ncsc3c2)C2CC2)cn1 gave an INHIBITION of 57.34%.
CCn1nc(C)c(NC(=O)CCn2ncc3cc(C)ccc32)c1C was tested, and the INHIBITION was 24.79%.
c1c(CN2CCCCC2)nc2n1CCN(CC1CC1)C2 gave an INHIBITION of 7.13%.
With CCOCC(=O)NCCC(O)c1ccoc1 (stereo unspecified) the INHIBITION was 1.3%.
Work on COc1ccc(CC(=O)N2CCCCC2Cn2cccn2)cc1OC (stereo unspecified) yielded an INHIBITION of -40.17%.
Work on CN(Cc1ccc(Cl)s1)C(=O)NCCC(=O)N1CCCCCC1 yielded an INHIBITION of -12.84%.
